Data from PubChem BioAssay (NCI).
The panel holds about 79,000 compounds, 15% with a hit somewhere; the sample as a whole holds those more often. Rule as the data show it: active = growth inhibition above about 70%; inactive = the rest.

Columns and labels:
[1] = NCI Yeast Anticancer Drug Screen. Data for the rad50 strain (AID 155);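 also: 0% = growth of vehicle-only cultures of the same strain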; conditions: S. cerevisiae rad50 strain growth inhibition; at 50.0 µM; stronger effect = higher value
Method in brief: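 Relative growth inhibition (compound vs vehicle) was measured in yeast with a defined repair-gene alteration.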

[2] = NCI Yeast Anticancer Drug Screen. Data for the mec2-1 strain (AID 157); conditions: S. cerevisiae mec2-1 strain, at 50.0 µM, stronger effect = higher value
Method in brief: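 Vehicle-treated cultures served as reference for growth inhibition of compound-exposed mec2-1 yeast.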

[3] = NCI Yeast Anticancer Drug Screen. Data for the sgs1 mgt1 strain (AID 161);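 also: 0% = growth of cultures given vehicle only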; conditions: S. cerevisiae sgs1 mgt1 strain, at 50.0 µM, stronger effect = higher value
Method in brief: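 Genetically altered yeast, compound exposure, growth inhibition relative to vehicle.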

[4] = NCI Yeast Anticancer Drug Screen. Data for the cln2 rad14 strain (AID 165);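 also: 0% = growth equal to vehicle treated cultures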; conditions: S. cerevisiae cln2 rad14 strain, at 50.0 µM, stronger effect = higher value
Method in brief: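 Each compound was tested on cln2 rad14 yeast. Inhibition of growth was calculated against vehicle-exposed controls.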

[5] = NCI Yeast Anticancer Drug Screen. Data for the bub3 strain (AID 167); conditions: S. cerevisiae bub3 mutant strain, at 50.0 µM, stronger effect = higher value
Method in brief: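 Screening used yeast with an engineered genetic alteration affecting cell cycle control. Compound-exposed cultures were compared with vehicle cultures, and reduced growth was taken as inhibition.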

[6] = NCI Yeast Anticancer Drug Screen. Data for the mlh1 rad18 strain (AID 175); conditions: S. cerevisiae mlh1 rad18 strain growth inhibition; at 50.0 µM; stronger effect = higher value
Method in brief: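 Vehicle-treated cultures served as the reference for growth inhibition in a yeast strain carrying DNA damage repair alterations exposed to each compound.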

Measured: growth inhibition

O=C1CSC(c2ccccc2)N1O (stereo unspecified)
inactive: [1] -11.4% | [2] -5% | [3] -22% | [4] -51.5% | [5] -7.5% | [6] -7.7%

CC(C)C1=CC(=Nc2ccc(N(C)C)cc2)C=CC1=O
inactive: [1] -1.35% | [2] 6.4% | [3] 9.5% | [4] -29.2% | [5] 18% | [6] -13.1%

CC1OC1C(=O)C1(O)C(C)C(O)C23OC2(C(O)c2c(O)cccc2C3=O)C1O (stereo unspecified)
inactive: [1] 6.75% | [2] -21.8% | [3] 8.65% | [4] -1.1% | [5] -0.7% | [6] 10.3%

O=C1OC2C(I)C3C(C4CCCCC4)C1C23 (stereo unspecified)
inactive: [1] 8.3% | [2] -3.85% | [3] 31.8% | [4] 17% | [5] 65.8% | [6] 7.7%

Cn1cc(-c2ccccc2)cc1-c1ccccc1
inactive: [1] -11.4% | [2] 6.6% | [3] -4.5% | [4] 4.9% | [5] -14.9% | [6] 9.75%

CC(C)(C)n1nc(C2CC2)c(Br)c1NC(=O)c1ccc(Cl)cc1
inactive: [1] -4.45% | [2] -0.95% | [3] 22.9% | [4] 0.45% | [5] 11.1% | [6] 1.7%

CC(C)=C/C(CC(O)(C(F)(F)F)C(F)(F)F)=N\O
inactive: [1] -17.2% | [2] 4.45% | [3] -6.5% | [4] 18.4% | [5] -15.8% | [6] -13.3%

CN(C)N=Nc1ccc(C(=O)NC(Cc2ccccc2)C(=O)O)cc1 (stereo unspecified)
inactive: [1] 1.45% | [2] -4.1% | [3] 3.2% | [4] 0.55% | [5] 3.3% | [6] 6.45%

CC1NCCC(CC(=O)O)C1CC(=O)O (stereo unspecified)
inactive: [1] -7.55% | [2] -26% | [3] 1.75% | [4] -41.1% | [5] -26.8% | [6] -10.3%

Nc1ccc([N+](=O)[O-])c(C(F)(F)F)c1
inactive: [1] 14.1% | [2] -33.6% | [3] 4.25% | [4] -14.4% | [5] -6.55% | [6] 22.6%

CCCCCCC1(/C=C/c2ccc(Cl)c(Cl)c2)OCCCO1
inactive: [1] 6.15% | [2] 12.2% | [3] 12.6% | [4] -1.55% | [5] 3.2% | [6] 8.1%

Cc1n[nH]c(=S)n1C
inactive: [1] -25.2% | [2] -6.05% | [3] -4.25% | [4] -23.2% | [5] 8.55% | [6] 12.8%

C=Cc1cccc([N+](=O)[O-])c1
inactive: [1] 15.8% | [2] -0.15% | [3] 6.6% | [4] 16.5% | [5] 19.6% | [6] -3.7%

CCN(CC)Cc1cc(NC(C)=O)ccc1O
inactive: [1] -5.1% | [2] -13.7% | [3] -17.4% | [4] 11.1% | [5] -4.95% | [6] 2.3%

NCCCC(=O)NCCCC(=O)O
inactive: [1] 19.9% | [2] -5.75% | [3] -2.25% | [4] -15.9% | [5] -6.75% | [6] 2%

CCN1/C(=C/C=C/C=C/c2oc3ccccc3[n+]2CC)Oc2ccccc21
inactive: [1] 34% | [2] 5.6% | [3] 10.1% | [4] 36.8% | [5] 0.2% | [6] 17.2%

CCCCn1cnc2c(SC(C)C)nc(N)nc21
inactive: [1] -13.1% | [2] -2.15% | [3] 17.4% | [4] -24.9% | [5] 8.8% | [6] -16.2%

CCCCCCCCCCCCCCCc1c(NC(C)(CC(C)(C)O)[P+](=O)O)c(=O)n(C)n1C (stereo unspecified)
inactive: [1] -52.2% | [2] -31.1% | [3] -30.9% | [4] -25.2% | [5] -33.8% | [6] -33.4%

O=C(Nc1ccc(Br)cc1)c1cc(Cl)cc(Cl)c1Br
inactive: [1] -23.4% | [2] 17.9% | [3] -16.8% | [4] -11.6% | [5] 2.85% | [6] 27.7%

O=[N+]([O-])c1ccc(N/N=C(/c2ccccc2)C2CCCC2)c([N+](=O)[O-])c1
inactive: [1] 11.4% | [2] 18.6% | [3] 12.8% | [4] 7.9% | [5] 11.9% | [6] 12.9%

O=C1/C(=C/c2ccccc2)N=C2Sc3c(nc[nH]c3=O)N12
inactive: [1] 16.5% | [2] -23.8% | [3] -12.4% | [4] -7.25% | [5] 10.4% | [6] -39.2%
